# In ChEMBL document CHEMBL4513216, “Probing the Open Global Health Chemical Diversity Library for Multistage-Active Starting Points for Next-Generation Antimalarials” (ACS Infect Dis, 2020):
# Screen size: about 68,000 compounds; about 2,700 (4%) showed an effect of 50% or more. The full list was thinned out, with strong results kept by preference.
# Tested on: Plasmodium berghei
# Assay: Screen against P. berghei liver stage (PbLuc), transformed with Luciferase, at 2uM
# Assay type: functional, HepG2
# Details: tested at 2 uM
row,Structure (SMILES),INHIBITION [%]
1,O=C(c1cccnc1)N1CCCC2(CCN(c3ccsc3)C2=O)C1 (configuration not stated),18.37
2,CC(C)(CO)NCc1nn(Cc2ccccc2)nc1-c1ccccc1,-34.52
3,CC(Cn1ccnc1)NC(=O)NCCN1CCCCCC1=O (configuration not stated),17.18
4,Cc1nnc2n1CCN(CCOc1ccccc1)C2,-55.52
5,CCc1nnc(C2Cc3ccccc3CN2Cc2cc(C)no2)o1 (configuration not stated),56.89
6,CN(C)c1ncccc1CNC(=O)N1CCCC1c1ccsc1 (configuration not stated),43.93
7,Fc1cnc(N2CCC3(CC2)CN(Cc2cccs2)CCO3)nc1,43.29
8,O=C(NCc1nnc2n1CCCCC2)N1CCc2ccccc2C1,25.61
9,Cn1ncnc1CNC1CCCc2cc(F)ccc21 (configuration not stated),-9.03
10,CN(C)CCCNC(=O)c1cnc(Cc2ccc(F)cc2)s1,-12.27
11,Cn1ccnc1CN(CCO)Cc1ccc(C(F)(F)F)cc1,9.42
12,Cc1ccc(C(=O)NC2CCCN(C)C2)c(=O)[nH]1 (configuration not stated),52.84
13,Cc1nc(CN2CCCN(C(=O)c3c(C)noc3C)CC2)cs1,3.38
14,CN(CCc1cccc2ccccc12)Cc1nc(N)nc(N(C)C)n1,-3.1
15,CCc1nn(C)c2[nH]nc(NC(=O)c3cccnc3OC)c12,-3.4
16,CCCn1cc(-c2cc(-c3c[nH]cn3)c(C#N)c(N)n2)c(C)n1,38.15
17,CCn1cc(NC(=O)CN2CCC(Oc3ccccc3C)CC2)c(C)n1,45.49
18,O=C(NCc1cccnc1)N1CCC2(CC(=O)N(c3ccsc3)C2)C1 (configuration not stated),13.92
19,CC(=O)N1CCC2(CC1)NC(=O)[C@H]1CN(Cc3cccnc3)C[C@H]12,56.76
20,CCN1CCN(c2ncc3c(=O)n(Cc4ccco4)ccc3n2)CC1,-20.72
21,c1cc(CNCc2ccc3c(c2)CCO3)cc(N2CCOCC2)n1,57.82
22,CSCCC(=O)N1CCC(CCC(=O)NCC2CCCO2)CC1 (configuration not stated),20.71
23,CCCn1nc2c(cc1=O)CN(Cc1c(C)noc1C)CC2,44.37

row,Structure (SMILES),INHIBITION [%]
1,CN(Cc1cccnc1)CC1CNCc2nccn2C1 (configuration not stated),37.65
2,CCN(CC)c1nc(Nc2cccc(C(C)O)c2)nc2ccccc12 (configuration not stated),6.9
3,O=C(NCc1nnc2n1CCC2)N1CCc2sccc2C1,15.67
4,COCC(=O)NCC1(COc2cccnc2)C[C@@H](O)[C@@H](O)C1 (some centres not stated),-40.44
5,CCCc1nnsc1C(=O)N1CCCC1(C)C(=O)N1CCOCC1 (configuration not stated),5.76
6,COc1ccc2c(ccn2CCC(=O)/N=c2\[nH]nc(C3CCCO3)s2)c1 (configuration not stated),1.57
7,Cc1cccc2c1nc(COCC(=O)O)n2-c1cnc(N)cn1,-15.37
8,Fc1ccccc1CN1CCCN(c2ccc3cc[nH]c3n2)CC1,-1.87
9,c1cnc(-c2nn3c(CN4CCOCC4)nnc3s2)cn1,26.03
10,Cc1ncc2c(c1CNC(=O)C1(C)CCCCO1)CCNC2 (configuration not stated),-17.55
11,Cc1nc2c(c(NCC(c3cccnc3)N3CCOCC3)n1)CCNC2 (configuration not stated),-10.09
12,Cc1ccc2nc(C(=O)N(C)[C@@H]3CC[C@@H](N4CCCC4)[C@@H]3O)cn2c1,-18.64
13,Cc1cc(CN2CCC(CNC(=O)CN3CCCCCC3)C2)[nH]n1 (configuration not stated),63.17
14,Cc1cccc(CNc2nnc(C(C)C)o2)c1,3.62
15,CC(=O)N1CCC(c2nccnc2-c2ccc(F)cc2)CC1,33.77
16,CNc1[nH]nc(N)c1NC(=O)c1ccccc1,-11.22
17,COc1c(F)ccc(C(=O)N2CC[C@H](CO)[C@@H](O)C2)c1F,-15.37
18,COCC1CN(CCOc2ccc(Cl)cc2)Cc2c1cnn2C (configuration not stated),-17.24
19,COC(=O)c1ccc(CNCc2cn(C)nc2C)cc1,14.26
20,O=C(NCC1CCN(CCc2ccccc2)C1)NCC1(O)CCC1 (configuration not stated),-69.19
21,Cc1noc(C)c1-c1cc(C2CCNCC2)ccn1,-18.04
22,O=C(c1ccccn1)N1CCCC(c2nccn2CC2CCC2)C1 (configuration not stated),14.41
23,NCCn1cc(C(=O)NCc2ccccc2-n2cccn2)nn1,28.67

row,Structure (SMILES),INHIBITION [%]
1,N#Cc1ccc(OCC(O)CN2CCN(c3nccs3)CC2)cc1 (configuration not stated),2.2
2,COCCNC(=O)N1CC(Cc2ccccc2F)C1,-41.64
3,CC(C)n1[nH]c(=O)c2c1NC(=O)CSC2c1cccc(OCC(N)=O)c1 (configuration not stated),9.29
4,O=C(COC1CCCCC1)N1CCCC(n2ccnc2)C1 (configuration not stated),-0.13
5,Cc1cccc(S(=O)(=O)N2CC[C@H]3[C@H]2CCN3c2ncccn2)c1,29.19
6,CS(=O)(=O)Cc1ccc(Cl)c(NCc2noc(C3CC3)n2)c1,-22.2
7,CN(C)CCN1CCc2ncc(CN(C)Cc3ccco3)n2CC1,52.05
8,CC(=O)N[C@@H]1CN(Cc2oc3ccccc3c2C)C[C@H]1c1ccc(C)o1,3.92
9,CN(C)CC(=O)N1CCOCC(Cc2ccccn2)C1 (configuration not stated),54.44
10,C1CCC(c2nnc3sc(C4CCCO4)nn23)C1 (configuration not stated),-11.31
11,Cc1nn(C)c(N(C)C)c1CNCCC(=O)NC1CCCC1,41.76
12,CCNC(=O)NC[C@H]1C[C@@H]2CCN1C[C@@H]2c1cc(-c2cccs2)nn1C,60.6
13,CC(C)c1nnc2n1CCN(C(=O)c1ccc(Cn3cccc3)cc1)C2,15.08
14,CC1CCCN(CCNC(=O)c2ccn(-c3ccccc3)n2)C1 (configuration not stated),-61.61
15,COc1ccccc1C(=O)N1CCC(Oc2ccc(C#N)cn2)CC1,64.74
16,CCc1cc(N2CCC(n3cc(C(=O)NC4CC4)nn3)CC2)ncn1,52.66
17,Cc1nc(CO[C@@H]2CN(Cc3ccsc3)[C@@H]3COC[C@@H]32)cs1,24.43
18,O=c1oc(-c2cccs2)nn1CC(O)c1ccccc1 (configuration not stated),60.95
19,O=S1(=O)C[C@@H]2[C@H](C1)N(Cc1ccc3ccccc3c1)CCN2CC1CC1,20.91
20,COc1cccc2c1N(Cc1noc(C3CC3)n1)CCC2,-17.64
21,c1cnn(CC2CN(c3ncnc4ccsc34)CCO2)c1 (configuration not stated),32.39
